# The supplement of paper PMC8728848
# Shown is part of a subset that was picked to be rich in the strongest signals.
# B1: SRS6 (Toxoplasma gondii), Q9NH12 (protein)
# chain: MARTGSMQQRRGGFQTTARMLMAVCVSGVLLLSSGPSSANKLTEGQQNQNSGPGAATQEGPTIEGAVAKCVLKTTAAENGSSRAKNTTGLTLSKENLVVSLQCSGEKNAIVPKDQKKVCSAAPNAKVADCKGADTDKQVTLKSLLGTSGDIQWEKTIVSTDNKGEVMTLKIKESELPLFDKAFFVGCEEDKAQTRTSQATECKVNVSVKARPSTVGENNVVTCAYGKDSNPRPLEVEMSADNDTLTIDCGTDGSLKPTKYTEEFCVTDNSQLESCTTKKFSEILPTFLPSWWVSDSQNGSAKLTIPESGFPEEQQQFRLGCVPKKTTQSPQANPSVKTEKEEGAQNTDASTSNCSVIVTVKASNFSSLASSIAPTAAVAGGAAALTGFLVGSF
# B2: GH98CBM51-1 (Streptococcus pneumoniae) (protein)
# chain: MTYLSDMDWSSATHGDIDKTKTVQKDAPFTTGNKGEHTKISLLTSDDKVKYFDKGIGTVADSPSVISYDISGQGFEKFETYIGIDQSANSSRSDHAVVDRIEIEIDGKVVYSSSVTNPEGFRYNTQAQFISVTIPQNAKKISLKSFAGEHTWGDEVVFADAKLIKTVST
# Columns and labels:
# Assay in all cases: glycan array binding signal (z-score within array); higher = stronger binding
# Details in all cases: glycan notation: IUPAC condensed, linker removed
# [1] = molecular target: Fuc(a1-2)Gal(b1-3)GalNAc(b1-3)Gal
# Outline: (§1)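 The binding signal is a Z-score computed within each array. Data were drawn from 3228 arrays in the Consortium for Functional Glycomics database, restricted to those with a known protein sequence. Scores were averaged over arrays of the same protein sequence at different concentrations or buffers, and over linkers, and negative values can be taken as non-binding.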
# [2] = molecular target: Fuc(a1-2)Gal(b1-4)GlcNAc(b1-2)Man(a1-3)[Fuc(a1-2)Gal(b1-4)GlcNAc(b1-2)Man(a1-6)]Man(b1-4)GlcNAc(b1-4)GlcNAc
# Outline: as §1
# [3] = molecular target: Fuc(a1-2)Gal(b1-4)[Fuc(a1-3)]GlcNAc
# Outline: as §1
# [4] = molecular target: Fuc(a1-2)[Gal(a1-3)]Gal(b1-4)Glc
# Outline: as §1
# [5] = molecular target: Fuc(a1-2)[GalNAc(a1-3)]Gal(b1-4)GlcNAc(b1-3)Gal(b1-4)GlcNAc(b1-3)Gal(b1-4)GlcNAc
# Outline: as §1
# Gal(a1-3)Gal = molecular target: Gal(a1-3)Gal
# Outline: as §1
# [6] = molecular target: Gal(a1-3)Gal(b1-4)GlcNAc(b1-3)GalNAc
# Outline: as §1
# [7] = molecular target: Gal(a1-3)Gal(b1-4)[Fuc(a1-3)]GlcNAc(b1-2)Man(a1-3)[Gal(a1-3)Gal(b1-4)[Fuc(a1-3)]GlcNAc(b1-2)Man(a1-6)]Man(b1-4)GlcNAc(b1-4)GlcNAc
# Outline: as §1
# Gal(a1-3)GalNAc = molecular target: Gal(a1-3)GalNAc
# Outline: as §1
# Gal(b1-3)Gal(b1-4)GlcNAc = molecular target: Gal(b1-3)Gal(b1-4)GlcNAc
# Outline: as §1
# [8] = molecular target: Gal(b1-3)GlcNAc(b1-2)Man(a1-3)[Gal(b1-3)GlcNAc(b1-2)Man(a1-6)]Man(b1-4)GlcNAc(b1-4)[Fuc(a1-6)]GlcNAc
# Outline: as §1
# [9] = molecular target: Gal(b1-4)GlcNAc(b1-2)Man(a1-3)[Gal(b1-4)GlcNAc(b1-2)Man(a1-6)]Man(b1-4)GlcNAc(b1-4)GlcNAc
# Outline: as §1
# [10] = molecular target: Gal(b1-4)GlcNAc(b1-2)Man(a1-3)[Gal(b1-4)GlcNAc(b1-2)Man(a1-6)]Man(b1-4)GlcNAc(b1-4)[Fuc(a1-6)]GlcNAc
# Outline: as §1
# [11] = molecular target: Gal(b1-4)GlcNAc(b1-3)Gal(b1-4)GlcNAc(b1-3)Gal(b1-4)GlcNAc
# Outline: as §1
# [12] = molecular target: Gal(b1-4)GlcNAc(b1-3)Gal(b1-4)[Fuc(a1-3)]GlcNAc(b1-3)Gal(b1-4)[Fuc(a1-3)]GlcNAc
# Outline: as §1
# [13] = molecular target: Gal(b1-4)GlcNAc(b1-3)[GlcNAc(b1-6)]Gal(b1-4)GlcNAc
# Outline: as §1
# Gal6S(b1-4)Glc6S = molecular target: Gal6S(b1-4)Glc6S
# Outline: as §1
# GalNAc(a1-3)Gal = molecular target: GalNAc(a1-3)Gal
# Outline: as §1
# [14] = molecular target: GlcNAc(a1-4)Gal(b1-4)GalNAc
# Outline: as §1
# [15] = molecular target: GlcNAc(a1-4)Gal(b1-4)GlcNAc(b1-3)Gal(b1-4)[Fuc(a1-3)]GlcNAc(b1-3)Gal(b1-4)[Fuc(a1-3)]GlcNAc
# Outline: as §1
# [16] = molecular target: GlcNAc(b1-2)Man(a1-3)[GlcNAc(b1-2)Man(a1-6)]Man(b1-4)GlcNAc(b1-4)[Fuc(a1-6)]GlcNAc
# Outline: as §1
# [17] = molecular target: Man(a1-3)[Man(a1-6)]Man(a1-6)[Man(a1-2)Man(a1-3)]Man(b1-4)GlcNAc(b1-4)GlcNAc
# Outline: as §1
# [18] = molecular target: Neu5Ac(a2-3)Gal(b1-4)GlcNAc(b1-3)Gal(b1-4)GlcNAc
# Outline: as §1
# [19] = molecular target: Neu5Ac(a2-3)Gal(b1-4)[Fuc(a1-3)]GlcNAc
# Outline: as §1
# [20] = molecular target: Neu5Ac(a2-3)GalNAc(b1-4)GlcNAc
# Outline: as §1
# Neu5Ac(a2-6)Gal = molecular target: Neu5Ac(a2-6)Gal
# Outline: as §1
# [21] = molecular target: Neu5Gc(a2-3)Gal(b1-4)[Fuc(a1-3)]GlcNAc
# Outline: as §1
# [22] = molecular target: Neu5Gc(b2-6)Gal(b1-4)GlcNAc
# Outline: as §1
# [23] = molecular target: Fuc(a1-2)Gal(b1-3)[Fuc(a1-4)]GlcNAc(b1-3)[Gal(b1-4)GlcNAc(b1-6)]Gal(b1-4)Glc
# Outline: as §1
# Fuc(a1-2)Gal(b1-4)GlcNAc = molecular target: Fuc(a1-2)Gal(b1-4)GlcNAc
# Outline: as §1
# [24] = molecular target: Fuc(a1-2)Gal(b1-4)GlcNAc(b1-3)GalNAc
# Outline: as §1
# [25] = molecular target: Fuc(a1-2)Gal(b1-4)GlcNAc6S
# Outline: as §1
# Fuc(a1-2)Gal6S(b1-4)Glc = molecular target: Fuc(a1-2)Gal6S(b1-4)Glc
# Outline: as §1
# Fuc(a1-2)[Gal(a1-3)]Gal = molecular target: Fuc(a1-2)[Gal(a1-3)]Gal
# Outline: as §1
# [26] = molecular target: Fuc(a1-2)[Gal(a1-3)]Gal(b1-4)GlcNAc
# Outline: as §1
# [27] = molecular target: Fuc(a1-2)[Gal(a1-3)]Gal(b1-4)GlcNAc(b1-2)Man(a1-3)[Fuc(a1-2)[Gal(a1-3)]Gal(b1-4)GlcNAc(b1-2)Man(a1-6)]Man(b1-4)GlcNAc(b1-4)GlcNAc
# Outline: as §1
# [28] = molecular target: Fuc(a1-2)[GalNAc(a1-3)]Gal(b1-3)GlcNAc(b1-2)Man(a1-3)[Fuc(a1-2)[GalNAc(a1-3)]Gal(b1-3)GlcNAc(b1-2)Man(a1-6)]Man(b1-4)GlcNAc(b1-4)GlcNAc
# Outline: as §1
# [29] = molecular target: Fuc(a1-2)[GalNAc(a1-3)]Gal(b1-4)GlcNAc
# Outline: as §1
# [30] = molecular target: Fuc(a1-2)[GalNAc(a1-3)]Gal(b1-4)GlcNAc(b1-2)Man(a1-3)[Fuc(a1-2)[GalNAc(a1-3)]Gal(b1-4)GlcNAc(b1-2)Man(a1-6)]Man(b1-4)GlcNAc(b1-4)GlcNAc
# Outline: as §1
# [31] = molecular target: Fuc(a1-2)[GalNAc(a1-3)]Gal(b1-4)GlcNAc(b1-3)Gal(b1-4)GlcNAc
# Outline: as §1
# [32] = molecular target: Fuc(a1-3)[Gal(b1-4)]GlcNAc
# Outline: as §1
# Fuc(b1-3)GlcNAc = molecular target: Fuc(b1-3)GlcNAc
# Outline: as §1
# [33] = molecular target: Gal(a1-3)Gal(b1-3)GlcNAc(b1-2)Man(a1-3)[Gal(a1-3)Gal(b1-3)GlcNAc(b1-2)Man(a1-6)]Man(b1-4)GlcNAc(b1-4)GlcNAc
# Outline: as §1
# [34] = molecular target: Gal(a1-3)Gal(b1-4)[Fuc(a1-3)]GlcNAc
# Outline: as §1
# Gal(a1-6)Glc = molecular target: Gal(a1-6)Glc
# Outline: as §1
# Gal(b1-3)Gal = molecular target: Gal(b1-3)Gal
# Outline: as §1
# [35] = molecular target: Gal(b1-3)GalNAc(b1-3)Gal(a1-4)Gal(b1-4)Glc
# Outline: as §1
# Gal(b1-3)GlcNAc = molecular target: Gal(b1-3)GlcNAc
# Outline: as §1
# [36] = molecular target: Gal(b1-4)GlcNAc(a1-6)Gal(b1-4)GlcNAc
# Outline: as §1
# [37] = molecular target: GlcNAc(a1-3)Gal(b1-4)GlcNAc
# Outline: as §1
# [38] = molecular target: GlcNAc(a1-4)Gal(b1-3)GlcNAc
# Outline: as §1
# [39] = molecular target: GlcNAc(b1-4)GlcNAc(b1-4)GlcNAc(b1-4)GlcNAc(b1-4)GlcNAc(b1-4)GlcNAc
# Outline: as §1
# Kdn(a2-3)Gal(b1-4)Glc = molecular target: Kdn(a2-3)Gal(b1-4)Glc
# Outline: as §1
# [40] = molecular target: Neu5Ac(a2-3)Gal(b1-3)GlcNAc6S
# Outline: as §1
# [41] = molecular target: Neu5Ac(a2-3)Gal(b1-3)[Fuc(a1-4)]GlcNAc(b1-3)Gal(b1-3)[Fuc(a1-4)]GlcNAc
# Outline: as §1
binder,measurement,setting,value
B1,glycan array binding signal (z-score),[1],1.86
same,glycan array binding signal (z-score),[2],1.71
same,glycan array binding signal (z-score),[3],0.016
same,glycan array binding signal (z-score),[4],-0.753
same,glycan array binding signal (z-score),[5],-0.105
same,glycan array binding signal (z-score),Gal(a1-3)Gal,0.351
same,glycan array binding signal (z-score),[6],0.006
same,glycan array binding signal (z-score),[7],0.436
same,glycan array binding signal (z-score),Gal(a1-3)GalNAc,-0.288
same,glycan array binding signal (z-score),Gal(b1-3)Gal(b1-4)GlcNAc,-0.549
same,glycan array binding signal (z-score),[8],1.28
same,glycan array binding signal (z-score),[9],-0.558
same,glycan array binding signal (z-score),[10],3.04
same,glycan array binding signal (z-score),[11],2.32
same,glycan array binding signal (z-score),[12],-0.096
same,glycan array binding signal (z-score),[13],0.169
same,glycan array binding signal (z-score),Gal6S(b1-4)Glc6S,4.38
same,glycan array binding signal (z-score),GalNAc(a1-3)Gal,0.054
same,glycan array binding signal (z-score),[14],0.375
same,glycan array binding signal (z-score),[15],0.807
same,glycan array binding signal (z-score),[16],13.7
same,glycan array binding signal (z-score),[17],1.44
same,glycan array binding signal (z-score),[18],2.13
same,glycan array binding signal (z-score),[19],-0.808
same,glycan array binding signal (z-score),[20],-0.177
same,glycan array binding signal (z-score),Neu5Ac(a2-6)Gal,0.288
same,glycan array binding signal (z-score),[21],0.103
same,glycan array binding signal (z-score),[22],0.403
B2,glycan array binding signal (z-score),[1],-0.187
same,glycan array binding signal (z-score),[23],-0.19
same,glycan array binding signal (z-score),Fuc(a1-2)Gal(b1-4)GlcNAc,-0.191
same,glycan array binding signal (z-score),[24],-0.194
same,glycan array binding signal (z-score),[25],-0.194
same,glycan array binding signal (z-score),Fuc(a1-2)Gal6S(b1-4)Glc,-0.185
same,glycan array binding signal (z-score),Fuc(a1-2)[Gal(a1-3)]Gal,5.96
same,glycan array binding signal (z-score),[26],5.12
same,glycan array binding signal (z-score),[27],8.05
same,glycan array binding signal (z-score),[28],-0.122
same,glycan array binding signal (z-score),[29],5.07
same,glycan array binding signal (z-score),[30],5.04
same,glycan array binding signal (z-score),[31],5.55
same,glycan array binding signal (z-score),[5],4.91
same,glycan array binding signal (z-score),[32],-0.192
same,glycan array binding signal (z-score),Fuc(b1-3)GlcNAc,-0.193
same,glycan array binding signal (z-score),[33],-0.171
same,glycan array binding signal (z-score),[6],-0.191
same,glycan array binding signal (z-score),[34],-0.186
same,glycan array binding signal (z-score),Gal(a1-6)Glc,-0.186
same,glycan array binding signal (z-score),Gal(b1-3)Gal,-0.181
same,glycan array binding signal (z-score),[35],-0.191
same,glycan array binding signal (z-score),Gal(b1-3)GlcNAc,-0.188
same,glycan array binding signal (z-score),[36],-0.186
same,glycan array binding signal (z-score),[37],-0.193
same,glycan array binding signal (z-score),[38],-0.189
same,glycan array binding signal (z-score),[39],-0.195
same,glycan array binding signal (z-score),Kdn(a2-3)Gal(b1-4)Glc,-0.191
same,glycan array binding signal (z-score),[40],-0.196
same,glycan array binding signal (z-score),[41],-0.184
